Reference: PubChem BioAssay (EPA / NIEHS)
Activity calls are given as the source filed them. How the source made its calls: active means hit-call score of the fitted dose curve at least 0.9, where 1 is the maximum; inactive means score below 0.9.

Experiment: ATG_BRE_CIS: Attagene CIS-FACTORIAL HepG2 Assay for human Bone Morphogenetic Protein (BMP) Response Element (BRE) (AID 2282933)
Settings: HepG2 BMP response element reporter, Attagene transcription factor profiling; actives raise or lower the signal
Procedure: ATG_CIS is a cell-based, multiplexed-readout assay that uses HepG2, a human liver cell line, with measurements taken at 24 hours after chemical dosing in a 24-well plate.ATG_BRE_CIS is one of 52 assay component(s) measured or calculated from the ATG_CIS assay. It is designed to make measurements of mRNA induction, a form of inducible reporter, as detected with fluorescence intensity signals by Reverse transcription polymerase chain reaction (RT-PCR) and Capillary electrophoresis technology.Data from the assay component ATG_BRE_CIS was analyzed into 1 assay endpoint. This assay endpoint, ATG_BRE_CIS, was analyzed with bidirectional fitting relative to DMSO as the negative control and baseline of activity. Using a type of inducible reporter, measures of mRNA for gain or loss-of-signal activity can be used to understand the reporter gene at the transcription factor-level as they relate to the gene SMAD1. Furthermore, this assay endpoint can be referred to as a primary readout, because this assay has produced multiple assay endpoints where this one serves a reporter gene function. To generalize the intended target to other relatable targets, this assay endpoint is annotated to the dna binding intended target family, where the subfamily is Smad protein.
Human liver HepG2 cells are transiently transfected with multiple reporter transcription units (MRTUs) in 6-well plates using FuGene 6 reagent (Roche; 3 ml FuGene/1 mg DNA). The MRTU constructs are regulated by a cis-regulating element (promoter). […] A major difference between the CIS and TRANS system is that in CIS activities of endogenous TFs are measured, whereas the TRANS assay evaluates changes in activities of exogenous, chimeric NR-Gal4 proteins. […] At the end of 24 hour incubation, total RNA was isolated using TriZol reagent (Invitrogen). The isolated RNA is then reverse-transcribed using oligo(dT) primer and Mo-MLV reverse transcriptase (Invitrogen) with DNAse I (Ambion) treatment for 30 min. The one-tenth of the produced cDNA was amplified by PCR using Taq DNA polymerase (Invitrogen) and two reporter sequence-specific primers. The PCR products were fluorescently labeled by primer extension with 6-arboxyfluorescein (6-FAM) 5'-labeled reporter sequence-specific primer (2 min at 95 C, 20 s at 68 C and 10 min at 72 C) and these products were digested with 5U of HpaI (New England Biolabs) for 2h at 37 C. The fragments were purified using Qiaquick PCR columns (Qiagen), analyzed on an ABI 3130xL genetic analyzer (Applied Biosystems) with peak positions identified by using a set of X-rhodamine (ROX)-labeled MapMarker1000 molecular weight standards (BioVentures). The raw capillary electrophoresis data was processed using Attagraph software (Attagene).

Compound	outcome	AC50
CNC(=C[N+](=O)[O-])NCCSCc1ccc(CN(C)C)o1	inactive	–
Cc1cccc(O)c1	inactive	–
CCO[Si](CC)(OCC)OCC	inactive	–
C=C(C)C(=O)OCCC[Si](OC)(OC)OC	inactive	–
OCC=Cc1ccccc1	inactive	–
CCCCCCCC1CCCC1=O (stereo not given)	inactive	–
O=S1(=O)CC(Cl)(Cl)C(Cl)(Cl)C1	inactive	–
CC(C)(C)c1ccc(S)cc1	inactive	–
CC1(C)CC(=O)CC(C)(C)N1	inactive	–
CCCCCC1CCC(=O)O1 (stereo not given)	inactive	–
CC1=CC[C@@H](C(C)(C)O)CC1	inactive	–
Cc1ccc(C(C)(C)O)cc1	inactive	–
S=c1[nH][nH]c(=S)s1	inactive	–
O=C1OCc2ccccc21	inactive	–
CC(=O)OC(C)(C)C1CC=C(C)CC1 (stereo not given)	inactive	–
CC(=N[Si](C)(C)C)O[Si](C)(C)C	inactive	–
CCNC(=S)NCC	inactive	–
CC(=O)c1cccnc1	inactive	–
Cc1cc(O)c2c(c1)C(=O)c1cc(O)cc(O)c1C2=O	–	9.2 µM (active)
O=Cc1ccccc1O	inactive	–

Compound	outcome	AC50
c1ccc2c(c1)-c1ccc3ccc4cccc5cc-2c1c3c45	inactive	–
CC(C)C(=O)OCC=Cc1ccccc1	inactive	–
CCC(=O)OC/C=C(\C)CCC=C(C)C	inactive	–
CCCCCCCCCCCCCCCCCC(=O)OCCCCCCCCCCCCCC(C)C	inactive	–
FC(F)(F)c1ccc(Cl)c(Cl)c1	inactive	–
CCCO	inactive	–
CCCCCC1C(=O)CCC1CC(=O)OC (stereo not given)	inactive	–
CN(C)C	inactive	–
O=S(=O)(O)CCCN1CCOCC1	inactive	–
CC(=O)N(C)C	inactive	–
CC(=O)c1ccc(O)cc1	inactive	–
CCOC(=O)CC1(C)OCC(C)O1 (stereo not given)	inactive	–
CCCCCCCCCCCCOC(C)=O	inactive	–
C=C1CC/C=C(\C)CC[C@@H]2[C@@H]1CC2(C)C	inactive	–
CCC(C)(C)C1CCC(OC)CC1 (stereo not given)	inactive	–
CCCCC1CCCCC(=O)O1 (stereo not given)	inactive	–
CCCCCCCCOC(C)=O	inactive	–
CCCCCCCCCCCCOCCOS(=O)(=O)O	inactive	–
C1=COCCC1	inactive	–
O=C(C=Cc1ccccc1)OCCCc1ccccc1	inactive	–
